# Results filed as inconclusive are left out. The source made the active and inactive calls. Rule for the calls: active = hit-call score of the fitted dose curve at least 0.9, where 1 is the maximum; inconclusive = response in the unintended direction; inactive = score below 0.9.
# Experiments:
# AR (gene 367) [1] = biological target: AR (gene 367) (UniProt P10275); assay: ACEA_AR_agonist_80hr: ACEA Biosciences xCELLigence Real-Time Cell Analysis on Androgen Receptor Agonism for Proliferation (AID 2283783);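 note: hits increase impedance growth signal above DMSO baseline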
# Method in brief: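 Androgen-driven proliferation in 22Rv1 cells is tracked as electrical impedance, taken 80 h after continuous exposure to compound (eight concentrations, 1:4 steps, maximum 100 uM final). Activity is fitted in the positive direction with DMSO as baseline.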
# AR (gene 367) [2] = biological target: AR (gene 367) (UniProt P10275); assay: ACEA_AR_antagonist_80hr: ACEA Biosciences xCELLigence Real-Time Cell Analysis on Androgen Receptor Antagonism for Proliferation (AID 2283787);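 note: 22Rv1 human prostate cancer cells with growth followed by electrical impedance; hits lower the impedance growth signal relative to DMSO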
# Method in brief: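 Growth-kinetic antagonist readout in 22Rv1 cells, taken 80 h after continuous compound exposure. Activity fitted as signal loss relative to DMSO negative control.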
# [3] = ACEA_ER_AUC_viability: ACEA Biosciences xCELLigence Real-Time Cell Analysis on Estrogen Receptor Agonism for Viability (AID 2283782);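 note: continuous compound exposure with impedance area under curve over 80 h; hit means loss of impedance signal meaning reduced cell growth or viability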
# Method in brief: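 T-47D; phenol red-free RPMI1640 + 10% CS-FBS; 8 conc., 1:4 serial, max 100 uM final, ≤0.5% DMSO; n = 2; continuous exposure; impedance monitored to 80 h post-dose; AUC vs DMSO.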
# [4] = STM_H9_NormalizedViability: Cytotoxicity Assessment at 120 hours in the Stemina devTOX quickPredict H9 human embryonic stem cell (hESC)-based Assay (AID 2283784)
# Method in brief: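 Pluripotent H9 hESCs were exposed, with chemical and media replaced every 24 h. Viability was read by CellTiter-Fluor fluorescence, background-corrected and normalized to the 0.1% DMSO neutral control per plate. Loss of signal was fitted.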
# Chain of AR (gene 367) (P10275 whole entry, looked up): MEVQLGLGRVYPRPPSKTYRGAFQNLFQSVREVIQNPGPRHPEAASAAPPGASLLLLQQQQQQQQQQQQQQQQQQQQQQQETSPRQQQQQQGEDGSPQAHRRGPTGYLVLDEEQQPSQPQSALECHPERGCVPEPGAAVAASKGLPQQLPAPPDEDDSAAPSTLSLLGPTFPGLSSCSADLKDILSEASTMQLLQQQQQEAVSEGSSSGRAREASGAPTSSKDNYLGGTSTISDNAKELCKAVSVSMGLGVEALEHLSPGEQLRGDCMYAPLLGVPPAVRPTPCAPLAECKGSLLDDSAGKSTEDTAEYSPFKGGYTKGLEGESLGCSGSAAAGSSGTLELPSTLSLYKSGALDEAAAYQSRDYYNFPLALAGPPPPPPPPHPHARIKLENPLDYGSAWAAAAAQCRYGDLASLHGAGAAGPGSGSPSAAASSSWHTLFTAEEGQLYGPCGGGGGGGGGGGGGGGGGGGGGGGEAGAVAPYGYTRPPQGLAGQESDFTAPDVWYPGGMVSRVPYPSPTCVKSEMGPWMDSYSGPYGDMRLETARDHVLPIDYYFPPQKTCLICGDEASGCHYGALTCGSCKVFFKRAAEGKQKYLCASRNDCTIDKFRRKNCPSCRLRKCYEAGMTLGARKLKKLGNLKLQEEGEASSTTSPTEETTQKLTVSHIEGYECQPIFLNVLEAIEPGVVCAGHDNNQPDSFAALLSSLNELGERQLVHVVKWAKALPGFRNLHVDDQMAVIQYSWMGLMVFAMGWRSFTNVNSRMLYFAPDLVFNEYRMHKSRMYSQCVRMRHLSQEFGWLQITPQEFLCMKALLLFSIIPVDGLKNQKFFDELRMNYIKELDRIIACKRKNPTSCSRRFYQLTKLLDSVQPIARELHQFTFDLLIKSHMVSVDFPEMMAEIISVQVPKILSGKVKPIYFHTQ
smiles,measurement,setting,value
Cc1occc1C(=O)Nc1ccc(C(=O)N2CCC(F)(F)/C(=C\C(=O)N3CCC(N4CCCCC4)CC3)c3ccccc32)cc1,outcome,AR (gene 367) [1],inactive
same,AC50,AR (gene 367) [2],42.3 µM (active)
Clc1cc(Cl)c2c(c1)N=C1CCCCCN1C2,outcome,[3],inactive
same,outcome,[4],inactive
OCCO,outcome,[3],inactive
same,outcome,[4],inactive
same,outcome,AR (gene 367) [2],inactive
O=C(O)Cn1c(=O)n(Cc2ccc(Br)cc2F)c(=O)c2ccc(Cl)cc21,outcome,[3],inactive
same,outcome,AR (gene 367) [2],inactive
O=c1c(-c2ccc(O)cc2)coc2cc(O)cc(O)c12,outcome,AR (gene 367) [1],inactive
same,AC50,[4],83.2 µM (active)
same,AC50,AR (gene 367) [2],65.1 µM (active)
CN(C)C(=O)C1(N2CCCCC2)CCN(CC[C@@]2(c3ccc(Cl)c(Cl)c3)CN(C(=O)c3ccccc3)CCO2)CC1,AC50,[3],10.3 µM (active)
same,AC50,[4],9.2 µM (active)
same,AC50,AR (gene 367) [2],13.6 µM (active)
CCCCOC(=O)c1ccc(O)cc1,outcome,[4],inactive
same,AC50,AR (gene 367) [2],67.9 µM (active)
COc1cccc([C@H](O)C2CCN(CCc3ccc(F)cc3)CC2)c1OC,outcome,[3],inactive
same,outcome,[4],inactive
CCCCCCCCCCCC[N+](C)(C)C,AC50,[3],50 µM (active)
same,AC50,[4],8.63 µM (active)
CN(C[C@@H](CC[N+]12CCC(C3CCCCC3)(CC1)CC2)c1ccc(Cl)c(Cl)c1)C(=O)c1cc(C(F)(F)F)cc(C(F)(F)F)c1,AC50,[3],10.6 µM (active)
same,AC50,[4],16.4 µM (active)
same,AC50,AR (gene 367) [2],7.24 µM (active)
CN(C)c1ccc(C(=C2C=CC(=[N+](C)C)C=C2)c2ccc(N(C)C)cc2)cc1,AC50,[3],5.4 µM (active)
same,AC50,[4],0.767 µM (active)
same,AC50,AR (gene 367) [2],0.167 µM (active)
CN1C(=O)CC[C@H]1c1cccnc1,outcome,[3],inactive
same,outcome,[4],inactive
O=C(O)c1ccccc1C(=O)OCc1ccccc1,outcome,[3],inactive
same,outcome,AR (gene 367) [1],inactive
same,outcome,AR (gene 367) [2],inactive
CCCCCCCCN(C)CCCCCCCC,outcome,[3],inactive
same,outcome,AR (gene 367) [1],inactive
same,outcome,[4],inactive
same,outcome,AR (gene 367) [2],inactive
COCC(C)OCC(C)OCC(C)O (stereo not given),outcome,[3],inactive
same,outcome,AR (gene 367) [1],inactive
same,outcome,AR (gene 367) [2],inactive
Cc1cn([C@H]2C[C@H](N=[N+]=[N-])[C@@H](CO)O2)c(=O)[nH]c1=O,outcome,[3],inactive
same,outcome,[4],inactive
CCN(Cc1cccnc1)C(=O)c1cccc(Cl)c1[C@]1(C)C(=O)N(Cc2ccc(OC)cc2OC)c2ccc(Cl)cc21,outcome,[3],inactive
same,outcome,AR (gene 367) [1],inactive
same,AC50,AR (gene 367) [2],32 µM (active)
Oc1ccc2ccccc2c1,outcome,AR (gene 367) [1],inactive
same,outcome,AR (gene 367) [2],inactive
CCOC(=O)O[C@H](C)OC(=O)c1ccc2c(c1)cc(C(=O)NC1CCN(C(C)C)CC1)n2Cc1cc(-c2ccc(Cl)s2)on1,AC50,[3],5.33 µM (active)
same,outcome,[4],inactive
CO[C@H]1/C=C/O[C@@]2(C)Oc3c(C)c(O)c4c(O)c(c(/C=N/N5CCN(C)CC5)c(O)c4c3C2=O)NC(=O)/C(C)=C\C=C\[C@H](C)[C@H](O)[C@@H](C)[C@@H](O)[C@@H](C)[C@H](OC(C)=O)[C@@H]1C,outcome,[4],inactive
NC(=O)c1nc(-c2cccc(-c3cc(F)ccc3OCC(F)(F)C(F)(F)F)c2)n[nH]1,AC50,[3],94 µM (active)
same,outcome,AR (gene 367) [1],inactive
same,AC50,[4],0.683 µM (active)
same,AC50,AR (gene 367) [2],18.4 µM (active)
COc1ccc2cc(S(=O)(=O)N[C@H](CC(=O)N[C@H](Cc3ccc(CN4[C@H](C)CCC[C@@H]4C)cc3)C(=O)N(C)C(C)C)c3ccc4c(c3)OCO4)ccc2c1,AC50,[3],10.8 µM (active)
same,AC50,[4],18.9 µM (active)
O=C(Nc1ccc(Cl)cc1)Nc1ccc(Cl)c(Cl)c1,AC50,[3],18.7 µM (active)
same,outcome,AR (gene 367) [1],inactive
same,outcome,[4],inactive
same,AC50,AR (gene 367) [2],5.97 µM (active)
Cc1ccc(C(C)C)cc1,outcome,[3],inactive
same,outcome,AR (gene 367) [2],inactive
CC(=O)N1CCN(c2ccc(OC[C@H]3CO[C@](Cn4ccnc4)(c4ccc(Cl)cc4Cl)O3)cc2)CC1,AC50,[3],86.7 µM (active)
same,outcome,[4],inactive
CC(C)(C)c1cc(/C=C2\SC(N)=NC2=O)cc(C(C)(C)C)c1O,AC50,[3],31.6 µM (active)
same,outcome,[4],inactive

# — PubChem BioAssay (EPA / NIEHS)
